Most compounds without a hit are left out; they make up all but 6.1% or so of the library.
D1 PAM = human D1 dopamine receptor positive modulation; P21728; HEK293 TREx D1 cells, calcium flux, dopamine EC20 potentiation; potentiation, % at 10 µM; 360,000 tested, 0.036% active; AID 504651; in the data active = potentiation above about 30%; also: 0% is about no effect
D1 ag = agonists of human D1 dopamine receptor. activation, % at 2 µM. P21728. HEK293 T-REx D1 cells, calcium flux, agonist mode. 360,000 tested, 1% active. AID 504660; in the data active = activation above about 30%; also: 0% is about no effect
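Tetracycline-induced HEK293 TREx D1 cells, force-coupled to calcium signalling, were dye-loaded with a no-wash calcium kit. Compound was pin-added after a 10 s baseline. Fluorescence was read kinetically at 1 cycle/s for 180 s, with calcium rises flagged as agonism.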
DRD3 antagonist = D3 dopamine receptor (human) antagonism | P35462 | D3R cells, DiscoveRx beta-arrestin luminescence, antagonist mode; active compounds read low | max response, negative = inhibition, % | 360,000 tested, 2.5% active; in the data active = max response below about -50%; inconclusive = no clear call, values can overlap the other calls; also: % is scaled to controls: 0 for no effect and ±100 for the full control effect
Target sequence (P35462 whole entry, looked up): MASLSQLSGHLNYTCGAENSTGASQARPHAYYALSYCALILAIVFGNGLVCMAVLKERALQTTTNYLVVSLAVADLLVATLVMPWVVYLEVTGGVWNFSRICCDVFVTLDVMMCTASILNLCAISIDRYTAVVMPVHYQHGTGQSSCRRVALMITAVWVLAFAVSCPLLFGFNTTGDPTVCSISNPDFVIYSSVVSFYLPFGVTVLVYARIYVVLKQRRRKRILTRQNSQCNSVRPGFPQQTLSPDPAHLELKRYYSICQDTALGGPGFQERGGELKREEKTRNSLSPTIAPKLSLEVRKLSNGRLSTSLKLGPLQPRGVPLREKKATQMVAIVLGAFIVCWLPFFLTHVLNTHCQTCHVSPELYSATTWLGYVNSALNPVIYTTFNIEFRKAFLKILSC
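Cells expressing the human receptor were seeded at 1500 cells/well, incubated overnight at 37 degrees C in 5% CO2, then exposed to library compounds with dopamine controls for 90 minutes at 37 degrees C before luminescent detection.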
D1 antag = human D1 dopamine receptor antagonism | activity change, negative = inhibition, % at 10 µM | P21728 | AID 504652 | 360,000 tested, 3.2% active | HEK293 TREx D1 cells, calcium flux, dopamine EC80; active compounds read low; in the data active = activity change below about -30%; also: % is scaled to controls: 0 for no effect and ±100 for the full control effect
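Inducible Hek293 Trex D1 cells (tetracycline, overnight, 30 C). Calcium dye 30–90 min RT. Antagonist mode: EC80 dopamine added after 180 s compound read.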
DRD3 agonist = activates the human D3 dopamine receptor; P35462; max activation, %; D3R DiscoveRx beta-arrestin cells, luminescence, 90 min; AID 652048; 410,000 tested, 0.58% active; in the data active = max activation above about 30%; also: 0% is about no effect
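Agonist-mode cell screen: cells plated at 1500/well and incubated overnight at 37 °C, then exposed to library compounds for 90 min at 37 °C. Detection reagent was added for 30–60 min at room temperature, and luminescence was read.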
An asterisk follows results filed as active; u = inconclusive; x = no result shown.

SMILES	D1 PAM	D1 ag	DRD3 antagonist	D1 antag	DRD3 agonist
COc1ccc(Cl)cc1C(=O)NNC(=O)COC(=O)CCN=C1NS(=O)(=O)c2ccccc21	-4	3	-108*	6	-65
O=C(CCn1cnc2ccccc2c1=O)NCc1ccccc1	0	1	x	24	-9
CCN(c1ccccc1C(=O)O)S(=O)(=O)c1cccc2nsnc12	4	1	4	0	11
Cc1cccc(C)c1NC(=O)C1=C(O)c2ccccc2N(C)S1(=O)=O	6	3	-52*	-6	6
COc1ccc(-c2cc(C(F)(F)F)nc(S(C)(=O)=O)n2)cc1	-1	2	-75*	-22	-19
CC(C)(C)C1CCC(=NNC(=O)C2COc3ccccc3O2)CC1 (centres undefined)	-2	-1	-14	-12	-6
S=C1NCCc2ccc(Cl)cc2C1c1ccccc1Cl (centres undefined)	-4	-1	-71*	-9	-2
N#CC1(Nc2cccc(Br)c2)C(=O)Nc2ccccc21 (centres undefined)	0	53*	-17	-17	-25
O=C(Cn1c(=O)n(-c2ccccc2Cl)c(=O)c2sc3ccccc3c21)NC1CCCC1	0	1	x	-5	8
COc1ccc(C(=O)CCN2CCc3cc(OC)c(OC)cc3C2)cc1	-5	0	-59*	1	-19
Cc1ccc(CNC(=O)c2ccc3c(O)c(S(=O)(=O)c4ccccc4)c(=O)[nH]c3c2)cc1	-1	2	x	-12	-4
CN(C)c1nc(N(C)C)c2cnn(C)c2n1	x	x	16	x	-5
O=C(CNC(=O)c1ccccc1F)OCc1nc2ccccc2s1	-1	-1	16	3	5
COCC(=O)Nc1ccc2c(c1)[C@@H]1C[C@H](CC(=O)NCc3cccc(F)c3)O[C@@H](CO)[C@@H]1O2	x	x	-8	x	-6
O=C(Cc1c(O)c2ccccc2[nH]c1=O)N(Cc1ccccc1)Cc1ccccc1	-9	1	-13	0	2
NC(Cc1ccc(Cl)cc1)c1csc(Nc2ccc(C(=O)NCCCO)cn2)n1 (centres undefined)	x	x	1	x	-3
COc1ccccc1N1CCN(CCCC(=O)c2ccc(F)cc2)CC1	-9	6	-98*	-80*	-88
O=C(CCc1ccccc1)NC(NC(=S)Nc1cccc(Cl)c1)C(Cl)(Cl)Cl (centres undefined)	3	2	-29	2	-28
S=c1[nH]nc(-c2ccco2)n1/N=C/c1ccc(Cl)cc1Cl	1	1	-54*	-16	1
COCCCNC(=O)CC(NS(=O)(=O)c1ccc(C)cc1)c1ccco1 (centres undefined)	-7	0	-58*	-23	9
Cc1ccc(NC(=O)CSc2ccc(-c3cccnc3)nn2)cc1	-8	4	1	6	-6
Cc1ccc(N2C(=O)N(CC(=O)Nc3ccc(C)c(C)c3[N+](=O)[O-])C(=O)C2C)cc1 (centres undefined)	-2	2	-7	2	3
CC1CCCN(C(=O)c2cccc(S(=O)(=O)NCc3ccccc3)c2)C1 (centres undefined)	x	x	-54*	x	1
Fc1ccc(Nc2nc(NCc3ccco3)c3ccccc3n2)cc1	-19	23	-25	-46*	-15
NC(=O)C1CCN(C2CC(=O)NC2=O)CC1 (centres undefined)	-3	5	31	-37*	4
SMILES	D1 PAM	D1 ag	DRD3 antagonist	D1 antag	DRD3 agonist
Cc1ccc(CN2CCN(c3cccc4[nH]ccc34)CC2)cc1	-17	9	-82*	-21	30
CC1(c2ccccc2)NC(=O)N(CC(=O)Nc2ccccc2N2CCCC2)C1=O (centres undefined)	-5	38*	10	3	7
CCC(=O)c1c[nH]c(C(=O)N2CCOCC2)c1	-7	0	-14	-37*	8
Cc1ccc(CN2CCSc3ccc(C(=O)NC4CCN(Cc5ccccc5)CC4)cc32)cc1	-2	2	-83*	-13	-19
Cc1ccccc1C(=O)Nc1ccc(C(=O)N2CCCC(O)c3cc(Cl)ccc32)c(C)c1 (centres undefined)	x	x	x	x	3
Cc1ccc2c(c1)c1c3n2CCN(C(=O)c2cccc(C(F)(F)F)c2)C3CCC1 (centres undefined)	0	0	x	10	7
C#CCOCCOCCOCCNc1nc(N2CCN(C(=O)CCCCCCCCCCNC(=O)[C@H](CCCCN)n3cc(CCO)nn3)CC2)nc(N2CCN(C(=O)CCCCCCCCCCNC(=O)[C@H](CCCCN)n3cc(CCCC(=O)O)nn3)CC2)n1	-6	18	-9	-6	-9
CC(C)Oc1ccc(CNC(=O)c2ccc3c(c2)N(Cc2ccc(F)cc2)CCS3)cc1	0	-1	x	7	-13
O=C1CS/C(=N/N=C2CCCC2)N1	5	4	1	-48*	3
C=CCn1c(-c2ccc(Cl)cc2)c[nH]c1=S	-3	5	-109*	3	-1
Cc1ccc(S(=O)(=O)c2cn(C)c3cc(N4CCOCC4)c(F)cc3c2=O)cc1	-1	2	3	4	3
CC(C)(C)OC(=O)NCc1ccc(CNC(=O)c2[nH]cnc2C(=O)NC2CCN(C(=O)OC(C)(C)C)CC2)cc1	-5	3	10	0	29
Cn1cc(CN2CCCC(CNS(=O)(=O)c3cccc4cccnc34)C2)cn1 (centres undefined)	-1	1	18	4	-16
C[C@@H]1CN([C@@H](C)CO)C(=O)CCCn2nncc2CO[C@@H]1CN(C)S(=O)(=O)c1cccc(C#N)c1	x	x	-7	x	-8
CC1CN(CCCCOc2ccc(C(C)C)cc2)CC(C)O1 (centres undefined)	0	0	-63*	3	-8
COc1ccccc1/C=C/CN1CCCC(CCC(=O)NCc2ccc(F)c(F)c2)C1 (centres undefined)	-6	7	-66*	-20	-18
CCCCCCCCNCCS(=O)(=O)NC1CCCCC1	x	x	-91*	x	-37
Cc1cc(C(=O)O)ccc1NCc1cccnc1	-2	2	11	4	2
CCOc1ccc(-c2nnc(NC(=O)C3CCCC3)o2)cc1	-1	-2	-105*	4	-6
O=C1CC(N2CCN(c3ccc(O)cc3)CC2)C(=O)N1Cc1cccs1 (centres undefined)	4	0	-5	4	4
CCN(CC)S(=O)(=O)c1ccc2c(c1)nc(CN(C)C(=O)Nc1ccc(C)c(F)c1)n2C	-1	1	x	-68*	-30
CN(C)S(=O)(=O)c1ccc(NC(=O)CN2CCN(c3ccccn3)CC2)cc1	3	1	11	4	66*
Cc1ccc(C)c(NC(=O)Cn2c(=O)n(CCC(C)C)c(=O)c3cccnc32)c1	-7	0	x	-43*	-14
